# Test results reported in the antibiotic and cytotoxicity screens of Wong et al. (2023).
# In all, about 39,000 compounds went through this assay and about 3,300 (8.5%) were called active. This excerpt belongs to a sample that is enriched for actives.
# Test system: HepG2
# Assay: cytotoxicity call (relative viability < 0.9)
# Conditions: 10 µM
row,Compound,cytotoxicity call
1,CC(C)CC#Cc1ccc2c(c1)O[C@@H](CN(C)S(=O)(=O)c1ccc(F)cc1)[C@H](C)CN([C@H](C)CO)S2(=O)=O,inactive
2,N[C@@H](Cc1ccc(F)cc1)C(=O)O,inactive
3,N#CCC(=O)N1CCSCC1,inactive
4,COc1cc2c(cc1OC)C1C(=O)c3ccc4c(c3OC1CO2)C=CC(C)(C)O4 (stereo not given),active
5,CO[C@@H]1CN(C)C(=O)c2ccc(NC(=O)C3CC3)cc2OC[C@H](C)N(C(=O)C2CCOCC2)C[C@@H]1C,inactive
6,O=C(CN1CCOCC1)NCC[C@@H]1CC[C@H](NC(=O)Nc2ccccc2)[C@@H](CO)O1,inactive
7,CN1CCN(C(=O)C[C@@H]2CC[C@@H]3[C@H](COc4ccc(NC(=O)C5CCOCC5)cc4C(=O)N3C)O2)CC1,inactive
8,C[C@H](CO)N1C[C@H](C)[C@H](CN(C)Cc2ccc(C(F)(F)F)cc2)OCCCC[C@H](C)Oc2ccc(NC(=O)Nc3ccccc3)cc2C1=O,active
9,O=C(C[C@@H]1C=C[C@@H](NC(=O)Nc2ccc3c(c2)OCO3)[C@@H](CO)O1)NCCCN1CCOCC1,inactive
10,C[C@H](CO)N1C[C@H](C)[C@@H](CN(C)Cc2ccc(C(=O)Nc3ccccc3N)cc2)OCCCC[C@H](C)Oc2ccc(N(C)C)cc2C1=O,inactive
11,Cc1noc(C)c1S(=O)(=O)N(C)C[C@H]1Oc2ccc(NC(=O)c3ccncc3)cc2C(=O)N([C@H](C)CO)C[C@@H]1C,inactive
12,CCN1[C@@H]2O[C@@H]3O[C@H]4[C@H](O[C@H]3O[C@@H]2N(CC)S1(=O)=O)N(CC)S(=O)(=O)N4CC,inactive
13,CC(C)N1C[C@H](C)[C@@H](CN(C)Cc2cccc(Cl)c2)Oc2c(NC(=O)c3ccncc3)cccc2C1=O,inactive
14,C[C@@H]1CN([C@H](C)CO)C(=O)c2cc(NC(=O)Nc3ccc(C(F)(F)F)cc3)ccc2O[C@@H](C)CCCCO[C@H]1CN(C)C(=O)C1CCCCC1,inactive
15,C[C@H](CO)N1C[C@H](C)[C@@H](CN(C)S(=O)(=O)c2ccc(F)cc2)Oc2ccc(NS(C)(=O)=O)cc2C1=O,inactive
16,C[C@@H]1CN([C@@H](C)CO)C(=O)c2cc(NC(=O)Nc3ccc4c(c3)OCO4)ccc2O[C@H]1CN(C)Cc1ccc(-c2ccccc2)cc1,active
17,CN(C)CCC(c1ccc(Cl)cc1)c1ccccn1.O=C(O)C=CC(=O)O (stereo not given),active
18,Cc1cc(C(=O)Nc2cccc3c2O[C@H](CN(C)C(=O)NC2CCCCC2)[C@@H](C)CN([C@@H](C)CO)C3=O)n(C)n1,inactive
19,C[C@@H]1CCCCO[C@@H](CN(C)Cc2ccccc2)[C@H](C)CN([C@@H](C)CO)C(=O)c2cc(NC(=O)Nc3cccc4ccccc34)ccc2O1,inactive
20,Nc1ncn([C@H]2C[C@H](O)[C@@H](CO)O2)c(=O)n1,inactive
21,C[C@@H]1CCCCO[C@H](CN(C)Cc2ccccc2)[C@@H](C)CN([C@@H](C)CO)C(=O)c2cc(NC(=O)Nc3cccc4ccccc34)ccc2O1,active
22,COc1ccc(NC(=O)Nc2cccc3c2O[C@H](CN(C)C(=O)Nc2cccc4ccccc24)[C@@H](C)CN([C@@H](C)CO)C3=O)cc1,inactive
23,O=C1OCC=C[C@H]2O[C@@]34C=CCN(c5ccc6ccccc6c5)C(=O)[C@H]3N(CCCCCO)C(=O)[C@@H]4[C@@H]12,inactive
24,C[C@@H]1CN([C@H](C)CO)C(=O)c2cccc(NS(C)(=O)=O)c2O[C@@H]1CN(C)C(=O)Nc1ccc(F)cc1,inactive

row,Compound,cytotoxicity call
1,C[C@H](NC(=O)N(C)C[C@H]1OCc2ccccc2-c2c(n(C)c3ccccc23)C(=O)N([C@@H](C)CO)C[C@@H]1C)c1ccccc1,inactive
2,CCCN(C)C[C@H]1OCCCC[C@@H](C)Oc2ccc(NC(=O)NC3CCCCC3)cc2C(=O)N([C@@H](C)CO)C[C@H]1C,inactive
3,Cc1noc(C)c1NC(=O)Nc1ccc2c(c1)C(=O)N([C@H](C)CO)C[C@@H](C)[C@H](CN(C)Cc1ccncc1)OCCCC[C@H](C)O2,inactive
4,C[C@H]1CN([C@@H](C)CO)C(=O)c2c(c3ccccc3n2C)-c2ccccc2CO[C@H]1CN(C)C(=O)c1cc(Cl)cc(Cl)c1,inactive
5,O=C(NCO)c1ccc([N+](=O)[O-])cc1,inactive
6,Cc1ccc(S(=O)(=O)Nc2cccc3c2O[C@@H](CN(C)CC2CC2)[C@@H](C)CN([C@@H](C)CO)C3=O)cc1,inactive
7,COc1cccc(NC(=O)N[C@@H]2CC[C@@H](CC(=O)N3CCN(C)CC3)O[C@@H]2CO)c1,active
8,CN1C(=O)c2cc(NC(=O)c3cccs3)ccc2OC[C@H]2O[C@@H](CC(=O)NCCN3CCCCC3)CC[C@@H]21,inactive
9,O=C(C[C@@H]1C[C@@H]2c3cc(NC(=O)NC4CCCC4)ccc3O[C@@H]2[C@@H](CO)O1)NCc1ccc2c(c1)OCO2,inactive
10,CC(C)(C)c1ccc(NC(=O)c2ccc(C(C)(C)C)s2)cc1,inactive
11,O=c1c(O)c(-c2ccc(O)c(O)c2)oc2cc(O)ccc12,active
12,CC(C)CC(=O)N1CCN(S(C)(=O)=O)CC1,inactive
13,COCC#Cc1cnc2c(c1)C(=O)N([C@H](C)CO)C[C@H](C)[C@@H](CN(C)C(=O)Nc1ccc(OC)cc1)O2,inactive
14,COc1ccccc1CN1C(=O)c2ccccc2[C@@]2(Cc3ccccc3N(Cc3ccccc3)C2=O)[C@@H]1c1ccc(CO)cc1,inactive
15,CC(C)N1C[C@H](C)[C@@H](CN(C)Cc2ccc(Oc3ccccc3)cc2)Oc2c(NC(=O)C3CCN(C)CC3)cccc2C1=O,active
16,CC[C@@]1(O)C[C@H](O[C@H]2C[C@H](N(C)C)[C@H](O[C@H]3C[C@H](O)[C@H](O[C@H]4CCC(=O)[C@H](C)O4)[C@H](C)O3)[C@H](C)O2)c2c(cc3c(c2O)C(=O)c2c(O)cccc2C3=O)[C@H]1C(=O)OC,active
17,C[C@@H]1CN([C@@H](C)CO)C(=O)c2cc(NC(=O)CCC(F)(F)F)ccc2O[C@@H](C)CCCCO[C@H]1CN(C)C(=O)Nc1cccc2ccccc12,inactive
18,O=C(C[C@@H]1CC[C@H]2[C@@H](COC[C@@H](O)CN2Cc2cc(F)ccc2F)O1)N[C@@H]1CCN(Cc2ccccc2)C1,inactive
19,CC(C)Oc1ccc(Cl)cc1CN,inactive
20,Cc1ccc(S(=O)(=O)N(C)C[C@H]2Oc3ccc(NS(=O)(=O)c4ccccc4)cc3CC(=O)N([C@H](C)CO)C[C@@H]2C)cc1,inactive
21,COc1ccccc1S(=O)(=O)N(C)C[C@H]1Oc2ncc(Br)cc2C(=O)N([C@@H](C)CO)C[C@H]1C,inactive
22,C[C@H]1CN([C@@H](C)CO)C(=O)c2cc(NC(=O)Nc3ccc(C(F)(F)F)cc3)ccc2O[C@H]1CN(C)Cc1ccc2c(c1)OCO2,active
23,Nc1c2c(nc3ccccc13)CCCC2,inactive
24,C/N=C1/S[C@@H]2CS(=O)(=O)C[C@@H]2N1C,inactive

row,Compound,cytotoxicity call
1,CC(C)NC(=O)N(C)C[C@@H]1Oc2c(NC(=O)Nc3ccc4c(c3)OCO4)cccc2C(=O)N([C@H](C)CO)C[C@@H]1C,inactive
2,NC[C@@](O)(CS(=O)(=O)O)c1ccc(Cl)cc1,inactive
3,C=CCOC(=O)N(C)C[C@@H]1OCCCC[C@H](C)Oc2ccc(NC(=O)Nc3ccccc3)cc2C(=O)N([C@H](C)COC(=O)c2ccccc2)C[C@H]1C,inactive
4,COc1ccc(NC(=O)Nc2ccc3c(c2)C(=O)N([C@H](C)CO)C[C@@H](C)[C@H](CN(C)Cc2ccccc2)OCCCC[C@H](C)O3)cc1,active
5,N[C@@H](Cc1ccc(O)c(O)c1)C(=O)O,inactive
6,Cc1noc(C)c1S(=O)(=O)Nc1ccc2c(c1)CC(=O)N([C@H](C)CO)C[C@H](C)[C@H](CN(C)Cc1ccc(Oc3ccccc3)cc1)O2,inactive
7,C[C@H]1CCCCO[C@@H](CN(C)C(=O)Nc2ccc(C(F)(F)F)cc2)[C@@H](C)CN([C@@H](C)CO)C(=O)c2cc(NC(=O)Nc3ccc(C(F)(F)F)cc3)ccc2O1,inactive
8,C[C@@H]1CCCCO[C@H](CN(C)Cc2ccc(Cl)c(Cl)c2)[C@@H](C)CN([C@H](C)CO)C(=O)c2cc(NC(=O)Nc3ccc4c(c3)OCO4)ccc2O1,active
9,O=C(CN1CCOCC1)N[C@@H]1CC[C@H](CCNC(=O)Nc2cc(F)ccc2F)O[C@H]1CO,inactive
10,C[C@@H]1CN([C@H](C)CO)C(=O)c2cc(NS(=O)(=O)c3cn(C)cn3)ccc2O[C@@H](C)CCCCO[C@@H]1CN(C)S(=O)(=O)c1cccs1,inactive
11,CC(C)NC(=O)N(C)C[C@H]1Oc2ccc(NC(=O)CCC(F)(F)F)cc2CC(=O)N([C@H](C)CO)C[C@@H]1C,inactive
12,Cc1noc(C)c1NC(=O)N(C)C[C@H]1OCCCC[C@H](C)Oc2ccc(NC(=O)CCC(F)(F)F)cc2C(=O)N([C@H](C)CO)C[C@@H]1C,inactive
13,COC(=O)[C@@H](C)S(=O)(=O)NC(=O)c1cnc2ccccn2c1=O,inactive
14,C[C@H]1CC=CC[C@H](c2cccc(Cl)c2)NC(=O)[C@H](Cc2ccccc2)N(C)C(=O)c2ccccc2O1,inactive
15,C[C@H](CO)N1C[C@H](C)[C@H](CN(C)S(=O)(=O)c2cccs2)OCCCC[C@H](C)Oc2ccc(NS(=O)(=O)c3cn(C)cn3)cc2C1=O,inactive
16,Cc1noc(C)c1NC(=O)Nc1ccc2c(c1)CC(=O)N([C@@H](C)CO)C[C@H](C)[C@@H](CN(C)Cc1ccc(C(=O)Nc3ccccc3N)cc1)O2,inactive
17,COc1ccc(S(=O)(=O)N(C)C[C@@H]2Oc3ccc(NS(=O)(=O)c4ccc(F)cc4)cc3C(=O)N([C@H](C)CO)C[C@@H]2C)cc1,inactive
18,Nc1oncc1-c1ccc(Cl)cc1,inactive
19,CC12CC3CC(C)(C1)CC(N)(C3)C2.Cl,active
20,C[C@H]1CN([C@@H](C)CO)C(=O)Cc2cc(NC(=O)Cc3ccccc3)ccc2O[C@@H]1CN(C)S(C)(=O)=O,inactive
21,C[C@@H]1CCCCO[C@H](CN(C)Cc2ccncc2)[C@H](C)CN([C@@H](C)CO)C(=O)c2cc(NC(=O)Cc3ccccc3)ccc2O1,inactive
22,NC(=O)CC[C@@H](N)C(=O)O,inactive
